BRCT inh red – qHTS Assay for Inhibitors of BRCT-Phosphoprotein Interaction (Red Fluorophore); Potency, µM (doses to about 76.9 µM), inactives show top-dose activity change, negative = inhibition, actives largely listed as inhibitors; AID 892, 2007; 75,000 compounds, 0.03% hits; BRCT-phosphopeptide binding, red fluorescence polarization; note: % is set by controls: 0 for no effect and ±100 for the full control effect
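Fluorescence polarization: 100 nM His-tagged BRCA1 BRCT with 100 nM TAMRA-labelled phospho-BACH1 decapeptide, phosphate buffer pH 7.3 with 150 mM NaCl, DTT, 0.01% Tween 20; 12 min RT. Binding inhibition seen as FP decrease.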
Pol III holo inh – qHTS Assay for Inhibitors of DNA Polymerase III Holoenzyme System | reconstituted DNA polymerase III holoenzyme replication, biochemical | Potency, µM (doses to about 57.1 µM), for inactives: at the highest dose activity change, negative = inhibition | 71,000 compounds, 0.25% hits | AID 603, 2007; note: potency is the fitted concentration of half-maximal effect; % is set by controls: 0 for no effect and ±100 for the full control effect
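Reconstituted *E. coli* holoenzyme (0.35 nM Pol III, 1 nM beta, 154 nM SSB, 2 nM primase) was preincubated with compound for 15 min at RT. Synthesis on 1.4 nM ssM13Gori ran 35 min, then was stopped with PicoGreen/EDTA and read as dsDNA fluorescence.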
YjeE inh – qHTS Assay for Inhibitors of YjeE. purified YjeE enzyme, qHTS inhibition assay. Potency, µM. 71,000 compounds, 0.05% hits. AID 605, 2007
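Fluorescence polarization of a BODIPY Texas Red–ADP probe (2 uM) bound to purified YjeE (10 uM) was read after 15 min room-temperature incubation with compounds. Loss of polarization marks inhibitors; ADP serves as titrated control.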
BRCT PPI green – qHTS Assay for Inhibitors of BRCT-Phosphoprotein Interaction (Green Fluorophore); Breast cancer type 1 susceptibility protein (Homo sapiens), P38398; BRCA1 BRCT-phosphopeptide binding, green fluorescence polarization; Potency, µM (series often up to 76.9 µM), without a hit: at the highest dose activity change, negative = inhibition, most hits filed as inhibitors; 75,000 compounds, 0.05% hits; AID 875, 2007;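 note: potency is the fitted concentration of half-maximal effect; plate controls were peptide without protein for full effect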
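Fluorescence polarization: His-tagged BRCT (~35 kDa BRCA1 C-terminus, 250 nM) bound to 100 nM fluorescein-labeled phosphorylated 10-aa BACH1 peptide, pH 7.3 phosphate buffer with DTT and Tween 20. Compounds incubated 12 min at room temperature; inhibition read as lowered polarization.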
USP2a inh – qHTS Assay for Inhibitors of Ubiquitin-specific Protease USP2a; Ubiquitin carboxyl-terminal hydrolase 2 (Homo sapiens), O75604; 60,000 compounds, 0.1% hits; Potency, µM (series often up to 38.3 µM), for inactives: top-dose activity change, negative = inhibition, usual class: inhibitors; USP2a enzymatic assay, qHTS inhibition; note: potency is the fitted concentration of half-maximal effect; nearly all actives have a fitted effect of over 60% in size
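Coupled readout: USP2-cleaved Ub-PLA2 (20nM final) turns over NBD C6-HPC (20uM final), Ex 460nm/Em 535nm after 2.5 h, time-zero read flagging artifacts. Enzyme (20nM final, pH 8.0 Tris) given 30 min RT with compound first; NEM defines full inhibition.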
ERK AVP block – qHTS Assay for Inhibitors of the ERK Signaling Pathway using a Homogeneous Screening Assay; HEK293-V1b, vasopressin-stimulated pERK AlphaScreen; Potency, µM (series often up to 57.5 µM), inactives show top-dose activity, negative = inhibition, usual class: inhibitors; 72,000 compounds, 0.99% hits; note: potency is the fitted concentration of half-maximal effect; % is set by controls: 0 for no effect and ±100 for the full control effect; nearly all actives have a fitted effect of over 55% in size
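HEK293 cells stably expressing V1b receptor, preincubated 30 min at 37 °C with compound, then stimulated 5 min with 25 nM vasopressin. Phospho-ERK by AlphaScreen SureFire after 5 h RT; normalized to DMSO and vasopressin; AC50 by Hill fit.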
The depositor's hits bear a star; i = inactive; ? = inconclusive; / = no result given; [ ] = dose if it differs, or a comment. An excerpt weighted towards active compounds, which were near 1.3% of everything screened. Calls come from the whole dose curve; as a rule, active = well fitted curve in the direction sought with a large enough effect; inconclusive = small, poorly fitted or top-dose-only effect, or another doubt; inactive = no such curve, though single readings can be large; an effect the other way counts as inactive or inconclusive.

SMILES	BRCT inh red	Pol III holo inh	YjeE inh	BRCT PPI green	USP2a inh	ERK AVP block
CC(=O)[C@H]([C@@H](c1ccccc1)N1CCOCC1)N1CCOCC1	0%[15.4 µM]	-9%[11.4 µM]	i	-1%[15.4 µM]	/	13%[11.5 µM]
COc1ccc(NC(=O)c2ccc(-c3ccc(-c4noc(C)n4)cc3C)cc2)cc1OCCN(C)C	-2%	?	i	-1%	/	?
COc1ccccc1OCc1nnc(SCC(=O)c2cc(Cl)ccc2OC)o1	1%	4%	i	6%	2%	32µM*
C=CCn1c2ccccc2c2nnc(SCCCn3c(=O)[nH]c4ccccc43)nc21	-1%	-15%	i	-7%	8%	13µM*
C/C=C/c1ccc(OCCSc2nc(C)cc(=O)[nH]2)c(OC)c1	0%	-4%	i	-3%	3%	-16%
c1ccc2c(c1)Cc1cc3cc4c(cc3nc1-2)OCO4	-1%	-21%	i	2%	/	25µM*
CN1[C@H]2CC(OC(=O)[C@H](CO)c3ccccc3)C[C@H]1[C@H]1O[C@H]12 (some centres undefined)	0%	-3%	i	0%	/	6%
Cc1cc(Nc2cccc(F)c2)nc(-c2ccccc2O)n1	-2%	6%	i	-4%	-24%	7.9µM*
O=C1NC2(CCCC2)N=C1c1ccc(Cl)cc1	0%	-5%	i	0%	-3%	-2%
CCn1c2ccccc2c2nnc(SCC(=O)Nc3ncccn3)nc21	1%	-6%	i	-1%	3%	-24%
O=C1c2ccccc2C(O)(O)[C@@]1(O)[C@]1(O)C(=O)c2ccccc2C1(O)O	-1%[15.4 µM]	-8%[11.4 µM]	i	1%[15.4 µM]	/	26%[11.5 µM]
O=Nc1ccc(Nc2ccccc2)cc1	1%	1%	i	-1%	/	-18%
COc1ccccc1C[C@@H](Cc1nc2ccccc2[nH]1)c1nc2ccccc2[nH]1	/	-4%	i	/	/	/
COc1ccc(OC)c(Nc2cc(-c3ccccc3)nc(N)n2)c1	1%	-1%	i	-2%	5%	10µM*
COc1c(-c2coc3cc4c(cc3c2=O)CC(O)C(C)(C)O4)ccc2c1C=CC(C)(C)O2 (centres undefined)	2%	/	/	3%[3.08 µM]	54%	3.2µM*
CN(C)CCCn1cc(C2=C(c3c[nH]c4ccccc34)C(=O)NC2=O)c2ccccc21	1%	-11%	i	0%	/	0.79µM*
O=C(O)[C@@H]1CCCN[C@H]1C(=O)O	1%	-2%	i	-3%	5%	13%
Cc1ccccc1/C=C\C1=NCCN1	1%	-4%	i	-2%	-9%	-8%
Cc1ccccc1-c1nc(N2CCOCC2)c2ccccc2n1	-2%	-7%	?	-1%	13µM*	?
COC(=O)c1cc2c([nH]c3ccccc32)c(C)n1	-7%	-6%	i	9%	28%	32µM*
Oc1ccc(Br)cc1/C=N/n1cnc2ccccc21	1%	0%	i	-1%	8%	16µM*
O=C(O)CC[C@@H](NC(=O)c1ccccc1C(=O)O)C(=O)O	1%	7%	i	-3%	-2%	42%
COc1cc(C(=O)O[C@@H]2CC(C)=CC[C@@]3(C)CC[C@](O)(C(C)C)[C@H]23)ccc1O	/	-2%	i	/	/	/
COc1cc(OC)cc([C@H](CNc2ncnc3c2ncn3[C@@H]2O[C@@H](CO)[C@H](O)[C@@H]2O)c2ccccc2C)c1	/	2%	i	/	/	/
COC(=O)[C@H]1[C@@H]2C[C@H]3c4[nH]c5ccccc5c4CCN3C[C@@H]2CC[C@@H]1O	/	-4%	i	/	/	/
SMILES	BRCT inh red	Pol III holo inh	YjeE inh	BRCT PPI green	USP2a inh	ERK AVP block
CC[C@]1(O)C[C@H]2CN(CCc3c([nH]c4ccccc34)[C@](C(=O)OC)(c3cc4c(cc3OC)N(C=O)[C@H]3[C@@](O)(C(=O)OC)[C@H](OC(C)=O)[C@@]5(CC)C=CCN6CC[C@]43[C@H]65)C2)C1	-3%	-8%	i	-4%	23%	16%
CCN(CC)S(=O)(=O)c1cccc(-c2nnc(SCC(=O)NCCC3=CCCCC3)n2N)c1	-1%	?	i	0%	16%	40µM*
CC1(C(=O)Nc2nccs2)Cc2ccccc2C(=O)O1 (centres undefined)	-3%	-5%	i	1%	48%	25µM*
COc1ccc(OC)c(S(=O)(=O)N2CCC(C(=O)Nc3cccc(C(F)(F)F)c3)CC2)c1	0%	1%	i	-2%	25%	16µM*
CN(C)CCCNc1cc(O)c2c(c1O)C(=O)c1ccccc1C2=O	?	?	i	-1%[15.4 µM]	/	-28%[11.5 µM]
CCOCCCn1c(=N)c(C(N)=S)cc2c(=O)n3cccc(C)c3nc21	1%	25µM*	i	3%	16%	?
O=C(O)CCCC[C@@H]1SC[C@H]2NC(=O)N[C@H]12	/	-7%	i	/	/	/
Cc1ccc2cc(C#N)c(NCCNC(=O)C3CC3)nc2c1C	0%	-5%	i	-3%	14%	25µM*
COc1cccc(-c2cc(NCc3cccs3)ncn2)c1	-3%	-4%	i	3%	16%	25µM*
CCOC(=O)N1CCN(C(=O)c2ccc3c(=O)n(Cc4ccc(OC)cc4)c(=S)[nH]c3c2)CC1	0%	2%	i	-1%	37%	32µM*
Nc1ccc(CCNc2ncnc3c2ncn3[C@@H]2O[C@@H](CO)[C@H](O)[C@@H]2O)cc1	-2%	-11%	i	-8%	0%	?
CCOC(=O)CCN1C(=O)[C@@H]2[C@H]3C(=CC[C@H]2C1=O)C(=O)[C@H]1O[C@H]1[C@H]3O	2%[15.4 µM]	/	/	-8%[15.4 µM]	/	16%[11.5 µM]
CCOC(=O)c1ccc(NC(=O)Nc2ccc3c(c2)OCCO3)cc1	0%	-2%	i	3%	34%	25µM*
COC(=O)c1cc(=O)c(O)c2c(O)c(O)ccc2c1	-3%	/	/	-5%	15%	4%
COc1cccc(-c2cncnc2NCc2cccs2)c1	1%	-10%	i	-2%	-5%	10µM*
CNC(=O)[C@@H]1O[C@@H](n2cnc3c(NCc4ccc(N)cc4)ncnc32)[C@@H](O)[C@H]1O	1%	5%	i	-3%	-4%	-6%
CN(C)CCN(Cc1ccccc1)S(=O)(=O)c1cccc2cccnc12	-4%	-2%	i	1%	/	/
N#C/C(=C\c1ccc(O)c(O)c1)C(=O)NCCCNC(=O)/C(C#N)=C/c1ccc(O)c(O)c1	-2%	2.5µM*	i	-1%	-14%	3%

High-throughput results (PubChem)
